# Source: PubChem BioAssay
# A selection: hits, their analogues and other compounds. The true share with any hit is near 21%.
# Pf growth 96h: Primary qHTS for delayed death inhibitors of the malarial parasite plastid, 96 hour incubation; 320,000 compounds, 6.9% hits; P. falciparum luciferase reporter growth, 96 h; Potency, µM (top dose mostly 28.7 µM), inactives show top-dose activity change, negative = inhibition, usual class: inhibitors; also: potency is read from the fitted curve at half-maximal effect; % is scaled to controls: 0 for no effect and ±100 for the full control effect
#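 P. falciparum expressing integrated firefly luciferase, in erythrocytes at 2% hematocrit, 0.05% parasitemia, incubated with compounds 96 h at 37 C, 5% CO2. Growth inhibition read as loss of luminescence; two-generation exposure targets delayed-death apicoplast inhibitors.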
# Pf growth 48h: Primary qHTS for delayed death inhibitors of the malarial parasite plastid, 48 hour incubation | P. falciparum luciferase growth in erythrocytes, 48 h | 310,000 compounds, 5.9% hits | Potency, µM (doses to about 28.7 µM), without a hit: at the top dose activity change, negative = inhibition, actives largely listed as inhibitors; also: potency is read from the fitted curve at half-maximal effect; % is scaled to controls: 0 for no effect and ±100 for the full control effect
#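 Cell-based growth assay: transgenic P. falciparum expressing firefly luciferase, cultured in red cells within RPMI 1640 containing 0.5% w/v Albumax, 24 mM bicarbonate and gentamycin. A drop in luciferase activity indicates inhibition.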
# CHX counter: Cycloheximide Counterscreen for Small Molecule Inhibitors of Shiga Toxin | cell reporter, cycloheximide protein synthesis inhibition counterscreen | max response, % | 300,000 compounds, 12% hits | AID 2314, 2010; in the data active = max response mostly above about 13%, no sharp cut-off; inactive = mostly below about 14%; also: read at 38.3 µM for the half of the compounds with a filed dose; 0% is about no effect
# AMA1-RON2 inh: qHTS for Inhibitors of AMA1-RON; Towards Development of Antimalarial Drug Lead: Primary Screen; Plasmodium falciparum AMA1 (3D7) - RON2 peptide interaction; AlphaScreen AMA1-biotinylated RON2 peptide binding; Potency, µM (highest dose often 58.2 µM), inactives show at the top dose activity change, negative = inhibition, usual class: inhibitors; 360,000 compounds, 0.2% hits; AID 720542, 2013;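 also: potency is read from the fitted curve at half-maximal effect; 0% = vehicle wells and -100% = peptide control; nearly all actives have a fitted effect of over 45% in size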
#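 AMA1 (3D7) with his tag at 25 nM final met compounds first, then biotinylated RON2 peptide at 25 nM; detection used donor plus acceptor beads, 10 µg/mL apiece, read by AlphaScreen after 30 min at room temperature.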
# HCV inh: qHTS Assay for Inhibitors of Hepatitis C Virus (HCV); Potency, µM (titrated, usually from 41.8 µM), inactives show at the top dose activity change, negative = inhibition, most hits filed as inhibitors; Huh7.5.1 HCVcc-Cre infection, luciferase reporter, 44 h; 340,000 compounds, 3.4% hits; also: potency is read from the fitted curve at half-maximal effect; % is scaled to controls: 0 for no effect and ±100 for the full control effect
#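 1,000 cells/well; 4 h culture; + compound; + HCVcc-Cre (~0.5 moi); 44 h; luciferase substrate, RT 15 min; read 15 sec.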
# Shiga inhibitor: A qHTS for Small Molecule Inhibitors of Shiga Toxin | Vero cells, Shiga toxin protein synthesis inhibition reporter | 290,000 compounds, 9.2% hits | inhibition, % at 38.7 µM | AID 2315, 2010; in the data active = inhibition mostly above about 28%, no sharp cut-off; inactive = mostly below about 43%; also: 0% is about no effect
# The depositor's hits bear a star; i = inactive; ? = inconclusive; / = no result given; + = active, no number; [ ] = dose if it differs, or a comment. Unless noted, calls follow the shape of the dose curve; as a rule, active = well fitted curve in the direction sought with a large enough effect; inconclusive = small, poorly fitted or top-dose-only effect, or another doubt; inactive = no such curve, though single readings can be large; an effect the other way counts as inactive or inconclusive.
SMILES,Pf growth 96h,Pf growth 48h,CHX counter,AMA1-RON2 inh,HCV inh,Shiga inhibitor
COc1cccc(C(=O)N2CCC[C@@H]2C(=O)N2CCC[C@H]2C(=O)NCc2ccncc2)c1,/,/,/,3.2%,/,/
O=C(Nc1nc2ccc(C(=O)N3CCCCC3)cc2s1)C1CCCCC1,?,0.0%,-2.7,-4.1%,-9.0%,-26.7
Cc1ccc(Cn2c(=N)c(C(=O)NCc3ccco3)cc3c(=O)n4ccccc4nc32)cc1,0.0%,4.15µM*,-1.4,-20.7%,11.2µM*,0.8
COc1cc(/C=C(/C#N)c2nc(-c3cc4ccccc4oc3=O)cs2)cc([N+](=O)[O-])c1O,?,2.33µM*,-0.2,/,/,-13.8
Cc1cn([C@H]2C[C@H](O)[C@@H](CCC(=O)NCCc3cnc[nH]3)O2)c(=O)[nH]c1=O,/,/,/,-13.2%,8.4%,/
CC#CCCCC(=O)Nc1cccc(C(=O)O)c1,10.4µM*,142.6%,25.4*,1.7%,2.5%,81.9*
CCOC(=O)c1c(-c2ccccc2)csc1NC(=O)C(C)NCCCN1CCOCC1 (configuration not stated),?,?,-10.8,-6.2%,10µM*,3.6
COc1ccc(NC(=O)C2Cc3ccccc3C(=O)O2)cc1 (configuration not stated),87.1%,44.4%,12.2*,-4.4%,2.4%,25.8
C[C@@H](C(=O)Nc1cccnc1)n1c(=O)[nH]c2ccccc2c1=O,?,11.7µM*,-0.5,-2.5%,5.9%,-5.9
NC(=O)c1ccc(NC(=O)CN2C(=O)NC(c3ccccc3)(c3ccccc3)C2=O)cc1,2.7%,6.5%,-3.0,8.1%,-24.6%,-2.3
O=C(NC1CCCC1)C1CCN(c2cnccn2)CC1,?,35.6%,-1.4,-14.4%,13.9%,14.2
CCN(CCO)c1ccc(N=Cc2c(O)n(C)c(=S)[nH]c2=O)cc1,-1.2%,55.8%,44.2*,-14.5%,-13.9%,79.9*
COC(=O)N1CCCCC1c1cc(C(=O)Nc2cccc3c2CCCC3)no1 (configuration not stated),/,/,/,-3.2%,/,/
O=C(NN1CCOCC1)c1ccc(Cl)s1,36.6%,36.8%,8.5,-9.8%,9.1%,-3.0
O=C(O)Cc1c(O)ccc2ccccc12,14.7%,5.2%,-3.4,6.7%,11.8%,-20.1
COC(=O)c1ccccc1NC(=O)Nc1ccc(Br)cn1,27.9%,65.5%,9.9,-0.4%,-5.7%,34.5
CCc1ccc(Nc2n[n+](-c3ccccc3)c(/C=C/c3ccccc3)s2)cc1,1.17µM*,?,0.4,/,/,-2.4
CO/N=C/c1ccc(Oc2ccc(C)cc2)c([N+](=O)[O-])c1,134.7%,i,43.3*,-26.5%,2.0%,63.8
Nc1nnc(SCCCC(=O)c2ccc(F)cc2)s1,6.0%,30.7%,32.9*,15.6%,-5.3%,+
O=c1c2ccccc2nc(-c2ccccc2)n1Cc1ccc(Cl)cc1,/,5.4%,4.9,-2.2%,-6.2%,42.4
CCOC(=O)C1CCN(C(=O)C2CCN(c3nnc(-n4cccc4)s3)CC2)CC1,-28.3%,?,12.7,0.8%,-2.2%,-4.2
COc1cc(/C=N/Nc2nc3ccccc3s2)cc([N+](=O)[O-])c1O,-1.1%,-1.4%,19.0*,-18.4%,-1.0%,56.0*
COc1cc(CNCCNC(=O)c2nonc2N)ccc1OCc1ccc(Cl)cc1,-4.9%,?,0.9,-7.9%,?,3.2
Cc1ccc(-c2ccc(=O)n(Cc3c(F)cccc3Cl)n2)cc1,5.2%,13.1µM*,20.0*,-3.6%,?,9.5
N#Cc1nc(NCC(F)F)nc(Nc2cc(F)cc(F)c2)n1,?,10.4µM*,/,/,/,/
SMILES,Pf growth 96h,Pf growth 48h,CHX counter,AMA1-RON2 inh,HCV inh,Shiga inhibitor
COc1ccc(/C=C/C(=O)Nc2ccccc2)cc1OC,190.6%,239.8%,35.6*,8.4%,?,126.7*
CCOC(=O)C1(CC2CCCCO2)CCN(Cc2cc(F)ccc2-n2cccn2)CC1 (configuration not stated),-25.1%,16.8%,26.7*,-7.1%,1.4%,72.0
Cc1cc(C(=O)N2CCCC(C(=O)c3ccc(Oc4ccccc4)cc3)C2)n[nH]1 (configuration not stated),?,10.4µM*,-1.5,-11.9%,?,-2.2
COc1ccc(CCN(C)C(=O)CSc2ncnc3sccc23)cc1OC,?,-20.3%,12.2,-13.7%,-10.3%,-6.8
CS(=O)(=O)N1CCC(C(=O)Nc2cc(Cl)ccc2Cl)CC1,-23.8%,-81.9%,-0.8,3.6%,4.9%,22.1
CC1CCCC(C)N1C(=O)CSc1nnc(-c2cccs2)o1 (configuration not stated),-9.0%,15.4%,35.0*,8.4%,12.0%,51.4*
Cc1cccc(OCC(=O)Nc2nccs2)c1C,?,242.5%,66.9*,11.2%,-6.1%,67.3*
NC(N)=NC(N)=Nc1ccc(SC(F)(F)F)cc1,3.29µM*,14.7µM*,-4.1,47.7%,11.2µM*,-8.1
CC(C)NC(=O)c1nc2ccccc2s1,2.1%,47.6%,23.7*,-10.2%,4.5%,30.5*
CCN(C(=O)c1cc2c(=O)[nH]c3ccc(C)cc3c2s1)c1ccc(F)cc1,?,?,-1.4,9.2%,?,6.3
CN(C)S(=O)(=O)c1cccc(-c2cn3ccccc3n2)c1,10.4µM*,17.8%,19.8,2.3%,11.8%,20.6
CC(Cl)C(=O)Nc1cc(C(F)(F)F)ccc1N1CCOCC1 (configuration not stated),?,?,-2.0,-3.1%,0.8%,18.6
O=[N+]([O-])c1ccc(N2CCN(c3ccccn3)CC2)c(Cl)c1,?,?,22.4,?,-27.4%,58.7*
COc1cccc(C(=O)OCn2nnc3ccccc3c2=O)c1OC,3.0%,5.9%,-3.0,-0.1%,-11.5%,-3.5
CCC(=O)N=c1sc2ccccc2n1-c1ccccc1,14.9%,28.9%,-2.4,-12.2%,-29.7%,29.5
c1ccc(-c2ccccc2-c2nc(-c3ccncc3)no2)cc1,14.1%,?,-1.0,3.5%,?,6.8
N#Cc1ccccc1S(=O)(=O)N1CCC(C(=O)NCc2ccccc2CN2CCCC2)CC1,6.57µM*,?,/,1.1%,-10.2%,/
c1ccc(-c2nc(NC3CCCC3)c3ccccc3n2)cc1,10.4µM*,?,4.3,3.1%,1.26µM*,43.5
CCOc1ccc(Cl)cc1-c1cc(C(=O)NCc2cccc(C(F)(F)F)c2)[nH]n1,/,/,/,26.4%,/,/
O=C1[C@H]2[C@@H]3CCN1CCC[C@@H]2C=C[C@@H]3c1ccc(Br)cc1,/,/,/,-25.5%,/,/
